PubChem BioAssay (NCI)
Compounds without any hit were thinned out: in the full panel of roughly 83,000, 20% have a hit.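 Growth was measured after 48 h exposure to one concentration of compound in 96-well plates. Values under 10 count as active.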 Activity calls are given as the source filed them.

What was measured:
Experiment in all cases: NCI-60 one-dose screen, 48 h (100 = growth as untreated, 0 = no growth, -100 = all killed)
Conditions in all cases: 10 µM unless noted
[1] = tested on: NCI-H23 lung
[2] = tested on: NCI-H226 lung
[3] = tested on: NCI-H322M lung
[4] = tested on: HOP-62 NSCLC
[5] = tested on: NCI-H460 lung
[6] = tested on: HOP-92 NSCLC
[7] = tested on: NCI-H522 lung
[8] = tested on: A549/ATCC NSCLC
[9] = tested on: 786-0 renal
[10] = tested on: COLO 205 colon
[11] = tested on: DU-145 prostate
[12] = tested on: K-562 leukemia
[13] = tested on: MALME-3M melanoma
[14] = tested on: MDA-MB-231 breast
[15] = tested on: RXF 393 renal
[16] = tested on: SF-268 CNS
[17] = tested on: SF-295 CNS
[18] = tested on: SF-539 CNS
[19] = tested on: UACC-257 melanoma
[20] = tested on: M14 melanoma

Measured: growth

COc1cccc(C(=O)OCC(O)C(=O)NC23CC4CC(CC(C4)C2)C3)c1 (stereo not given)
inactive: [1] 102% | [2] 93.5% | [3] 96.4% | [4] 104% | [5] 101% | [6] 91.7% | [7] 86.1% | [8] 90.1% | [9] 101% | [10] 111% | [11] 106% | [12] 99.1% | [13] 99.1% | [14] 93% | [15] 109% | [16] 102% | [17] 95.9% | [18] 103% | [19] 89% | [20] 99.1%

Nc1ccc([N+](=O)[O-])cc1N=C/C=C/c1ccccc1
inactive: [1] 76.9% | [2] 72% | [3] 87.8% | [5] 54% | [6] 82.2% | [7] 10.8% | [8] 72.7% | [9] 78.6% | [10] 65.5% | [11] 77.4% | [12] 29.5% | [13] 138% | [14] 47.6% | [15] 85.1% | [16] 51.4% | [17] 109% | [18] 79% | [19] 86.5% | [20] 68.4%

CS(=O)(=O)Cc1cnc(C2OCCO2)s1
inactive: [1] 107% | [2] 96.4% | [3] 100% | [5] 112% | [6] 82.4% | [7] 88.7% | [8] 94.8% | [9] 104% | [10] 116% | [11] 106% | [12] 125% | [13] 92.7% | [14] 109% | [15] 116% | [16] 93.1% | [17] 98% | [18] 94.7% | [19] 98.8% | [20] 99.9%

O=C1/C(=C/c2cccc([N+](=O)[O-])c2)COc2ccc(O)cc21
active: [7] 8.12%
inactive: [1] 89.3% | [2] 111% | [3] 89.8% | [5] 92.4% | [6] 110% | [8] 89.2% | [9] 14.7% | [10] 64.6% | [11] 81.8% | [12] 13.4% | [13] 76.6% | [14] 47.9% | [15] 107% | [16] 85.9% | [17] 95.5% | [18] 70.6% | [19] 97% | [20] 55%

C=C(CN1CC=CCC1)[C@@H]1CC[C@]2(CO)CC[C@]3(C)[C@H](CC[C@@H]4[C@@]5(C)CC[C@H](O)C(C)(C)[C@@H]5CC[C@]43C)[C@@H]12
inactive: [1] 101% | [2] 97.4% | [3] 110% | [5] 96.2% | [6] 92.4% | [7] 96% | [8] 94.8% | [9] 113% | [10] 108% | [11] 106% | [12] 77% | [13] 101% | [14] 116% | [15] 106% | [16] 101% | [17] 102% | [18] 91.1% | [19] 111% | [20] 96.1%

CC(C)=CC(=O)N[C@@H]1CC2CCC3C(CC[C@@]4(C)C3CC[C@@H]4C(C)N(C)C)[C@@]2(C)C[C@@H]1O (stereo not given in full)
active: [12] -17.1% | [18] -19.5%
inactive: [1] 43.8% | [2] 89.1% | [3] 104% | [5] 32.1% | [6] 40.6% | [7] 83% | [8] 74.5% | [9] 58.5% | [10] 14.8% | [11] 74.1% | [13] 32.3% | [14] 74.6% | [15] 20.6% | [16] 32.3% | [17] 11.1% | [19] 31.2% | [20] 47.3%

COc1cc(C(=O)c2c(N)ncn2-c2ccccc2)cc(OC)c1OC
inactive: [1] 101% | [2] 84% | [3] 104% | [5] 106% | [6] 96.2% | [7] 50.5% | [8] 106% | [9] 88.7% | [10] 97.4% | [11] 100% | [12] 76.4% | [13] 106% | [14] 103% | [15] 86.8% | [16] 101% | [17] 91% | [18] 87% | [19] 109% | [20] 96.1%

C#CC#CC#CC#CC#CC#CC#CC#CC[C@H]1OC[C@@H](COC(=O)O[C@@H](C(=O)O[C@H]2C[C@@]3(O)[C@@H](OC(=O)c4ccccc4)[C@@H]4[C@]5(OC(C)=O)CO[C@@H]5C[C@H](O)[C@@]4(C)C(=O)[C@H](OC(C)=O)C(=C2C)C3(C)C)[C@@H](NC(=O)c2ccccc2)c2ccccc2)O1
inactive: [1] 48% | [2] 56.2% | [4] 74.4% | [5] 19.2% | [6] 79.3% | [7] 71.4% | [8] 52.4% | [9] 83.3% | [10] 29.4% | [11] 41.1% | [12] 22.7% | [13] 62.5% | [14] 66% | [15] 50.7% | [16] 65.9% | [17] 43.5% | [18] 54.1% | [19] 64.6% | [20] 25.3%

Cc1nn(-c2ccccc2)c(N2CCCCC2)c1/C=N/NC(=O)Cn1c(=O)sc2ccccc21
inactive: [1] 82.6% | [2] 92.8% | [4] 77.3% | [5] 81.5% | [6] 65.6% | [7] 64.9% | [8] 66% | [9] 97.2% | [10] 88.2% | [11] 95.8% | [12] 43.4% | [13] 101% | [14] 79% | [15] 89.9% | [16] 79.2% | [17] 56.7% | [18] 92.2% | [19] 95.2% | [20] 72.2%

COc1ccc2nc(SCC(=O)Nc3ccccc3C)[nH]c2c1
inactive: [1] 101% | [2] 92.2% | [4] 90% | [5] 104% | [6] 83.2% | [7] 87.9% | [8] 84% | [9] 99.9% | [10] 113% | [11] 105% | [12] 97.5% | [13] 96.9% | [14] 98.6% | [15] 105% | [16] 102% | [17] 93% | [18] 101% | [19] 90% | [20] 101%

C#CCOc1cccc(-c2ncc3cc(NC(=O)CCl)ccc3n2)c1
inactive: [5] 27.8% | [6] 14.2% | [8] 73.4% | [17] 69.4% | [19] 62%
active: [1] -13.8% | [2] 2.41% | [4] -5.99% | [7] -72.2% | [9] -81.4% | [10] -77.7% | [11] -73.1% | [12] 2.16% | [13] -69% | [14] -10.3% | [15] -86.3% | [16] -41.8% | [18] -25.9% | [20] -45.9%

Cc1nc2ccccc2c(/C=C/c2ccc(C(F)(F)F)cc2)c1C(=O)/C=C/c1ccccc1
active: [1] -12.9% | [2] -0.692% | [5] -74.9% | [7] -61.9% | [8] 6.27% | [9] -14.1% | [10] -54.6% | [11] -43.6% | [12] 4.16% | [13] -65.2% | [14] -39.9% | [15] -82.9% | [17] -45.3% | [18] -83.6% | [19] -25.5% | [20] -25.9%
inactive: [6] 16.5% | [16] 33.4%

O=C(Nc1nc(C(=O)N2CCN(C(c3ccccc3)c3ccccc3)CC2)cs1)c1ccc(NC2CCCCC2)c([N+](=O)[O-])c1
inactive: [1] 77.2% | [2] 60.1% | [4] 90.9% | [5] 99.6% | [6] 63.7% | [7] 67.3% | [8] 93.2% | [9] 87.7% | [10] 103% | [11] 98.9% | [12] 83.9% | [13] 89.4% | [14] 70.5% | [15] 85% | [16] 86.3% | [17] 69.9% | [18] 93.3% | [19] 89.4% | [20] 77.8%

NNC(=S)N/N=C/c1ccccn1
active: [5] 9.74% | [7] -14.3%
inactive: [1] 30.9% | [2] 34.3% | [3] 46.2% | [6] 21% | [8] 46.9% | [9] 24.4% | [10] 15% | [11] 34.5% | [12] 19.4% | [13] 54.3% | [14] 47.2% | [15] 25.2% | [16] 42.9% | [17] 33.5% | [18] 11.2% | [19] 45.7% | [20] 23.7%

COc1cc2c3c(n(CCCCNCCCn4c5c(c6cc(OC)c(OC)cc6c4=O)C(=O)c4cc6c(cc4-5)OCO6)c(=O)c2cc1OC)-c1cc2c(cc1C3=O)OCO2
inactive: [1] 95.3% | [2] 106% | [4] 90.5% | [5] 106% | [6] 87% | [7] 86.8% | [8] 90.3% | [9] 109% | [10] 103% | [11] 99.1% | [12] 85.7% | [13] 81.8% | [14] 90.4% | [15] 107% | [16] 89.5% | [17] 99.9% | [18] 92.8% | [19] 94.8% | [20] 96.3%
